Results as given in PubChem BioAssay (Tox21).
Several values for one entry are separate records, joined by “and”; a condition that tells them apart may be missing. Equal entries are not always repeated. Results filed as inconclusive are left out. Where a call stands in place of a potency, no number is given. Activity calls are given as the source filed them. Unless noted, the call rests on the fitted dose curve; in most records, active means well fitted curve in the direction sought with a large enough effect in the repeat runs; inconclusive means weak or mixed curves; inactive means no such curve, though single readings can be large; an effect the other way counts as inactive or inconclusive.

biological target: Aryl hydrocarbon receptor (Homo sapiens) (UniProt P35869); experiment: qHTS assay to identify small molecule that activate the aryl hydrocarbon receptor (AhR) signaling pathway (AID 743085); settings: HepG2 AhR-luc (HG2L7.5c1), luciferase, 24 h; series mostly up to 70.3 µM; further: nearly all actives have a fitted effect of over 15% in size;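 on activation: HG2L7.5c1 human HepG2 liver cells with stably integrated DRE-driven firefly reporter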
How it was run: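 Luminescence read-out: ONE-Glo reagent, 30 min at room temperature, in HG2L7.5c1 HepG2 reporter cells treated 24 h at 37C. Viability was measured beforehand by CellTiter-Fluor fluorescence after 30 min at 37C.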
Potency means the concentration at half of the fitted maximal effect.

Sequence of Aryl hydrocarbon receptor (Homo sapiens) (P35869 whole entry, looked up): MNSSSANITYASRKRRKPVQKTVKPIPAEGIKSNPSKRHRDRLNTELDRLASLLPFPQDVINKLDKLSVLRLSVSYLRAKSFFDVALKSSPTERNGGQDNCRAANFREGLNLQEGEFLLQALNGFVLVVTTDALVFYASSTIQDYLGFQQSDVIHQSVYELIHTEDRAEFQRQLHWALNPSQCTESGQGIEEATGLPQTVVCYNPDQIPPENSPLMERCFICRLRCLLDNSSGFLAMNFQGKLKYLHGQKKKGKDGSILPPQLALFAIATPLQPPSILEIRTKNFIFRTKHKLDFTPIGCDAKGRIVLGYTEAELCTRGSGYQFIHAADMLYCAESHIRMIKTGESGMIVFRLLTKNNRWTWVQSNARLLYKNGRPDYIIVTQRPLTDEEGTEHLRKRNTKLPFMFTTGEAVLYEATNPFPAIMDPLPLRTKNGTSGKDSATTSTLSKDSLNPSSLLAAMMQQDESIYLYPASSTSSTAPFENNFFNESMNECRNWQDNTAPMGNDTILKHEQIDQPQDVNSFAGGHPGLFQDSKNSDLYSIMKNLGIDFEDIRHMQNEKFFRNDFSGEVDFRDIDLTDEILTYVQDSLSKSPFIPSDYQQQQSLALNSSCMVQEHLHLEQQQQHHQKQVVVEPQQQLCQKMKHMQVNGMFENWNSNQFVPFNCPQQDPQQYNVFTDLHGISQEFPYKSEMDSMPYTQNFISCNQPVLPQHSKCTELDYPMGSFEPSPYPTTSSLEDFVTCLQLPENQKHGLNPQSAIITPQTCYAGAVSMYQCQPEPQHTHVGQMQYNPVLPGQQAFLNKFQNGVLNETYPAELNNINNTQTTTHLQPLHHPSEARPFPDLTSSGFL

Row | SMILES | Potency
1 | CC(C)c1cccc(C(C)C)c1N1C(=O)c2ccc(O)cc2C1=O | inactive
2 | C[n+]1c2cc(N)ccc2cc2ccc(N)cc21 (tested in a mixture with another compound) | 9.44 µM (active)
3 | CC=O | inactive
4 | CCN(CC)CCNc1ccc(CO)c2sc3ccccc3c(=O)c12 | 0.531 µM (active)
5 | Cc1cc2c(C(C)C)c(O)c(O)c(C=O)c2c(O)c1-c1c(C)cc2c(C(C)C)c(O)c(O)c(C=O)c2c1O | inactive
6 | c1cc2c3c(c1)ccc1cccc(c13)C2 | inactive
7 | COc1ccc2sc(C(=O)Nc3nnn[nH]3)c(OC(C)C)c2c1 | inactive
8 | CN1CCN(C2Cc3ccccc3Sc3ccc(Cl)cc32)CC1 (centres undefined) | inactive
9 | NC(=O)c1nc(-c2cccc(-c3cc(F)ccc3OCC(F)(F)C(F)(F)F)c2)n[nH]1 | inactive
10 | CN(C)CCCN1c2ccccc2CCc2ccccc21 | inactive
11 | Nc1ccc2cc3ccc(N)cc3nc2c1 | 11.9 µM (active) and 6.11 µM (active)
12 | CC(C)(C)c1cc(/C=C2\SC(=N)NC2=O)cc(C(C)(C)C)c1O | inactive
13 | C=CC(=O)OCCC#N | inactive
14 | O=C(NO)c1ccccc1 | inactive
15 | CN(C)c1ccc(N=NS(=O)(=O)O)cc1 | 14.5 µM (active)
16 | CCCCCCCCCCCCCCNCCO | 10.6 µM (active)
17 | CCCCOC(=O)C(C)CC (centres undefined) | inactive
18 | CC1(C)C(=O)N(Br)C(=O)N1Br | inactive
19 | CCCCCCCC/C=C\CCCCCCCC(=O)N(C)CC(=O)O | inactive
20 | C=CC(=O)OCC(O)COc1ccccc1 (centres undefined) | inactive
21 | CN(C)CCCN1c2ccccc2Sc2ccc(C(F)(F)F)cc21 | inactive
22 | C=CC(=O)OCCOCC(CC)(COCCOC(=O)C=C)COCCOC(=O)C=C | inactive
23 | CN(C)c1ccc(N=Nc2ccccc2C(=O)O)cc1 | 54.5 µM (active)
24 | CC(=O)OC(OC(C)=O)c1ccc([N+](=O)[O-])o1 | inactive
25 | COc1cc(C(C)C)c2c(c1)S(=O)(=O)N(COc1cc(=O)n3cccc(OCCN4CCCCC4)c3n1)C2=O | inactive
26 | O=C(O)Cc1ccc(OCCNC[C@H](O)c2ccccc2)cc1 | inactive
27 | CCCCCCCCCCCCN(CCO)CCO | inactive
28 | O=C(Nc1ccc(Cl)cc1)Nc1ccc(Cl)c(C(F)(F)F)c1 | inactive
29 | O=C1c2c(O)ccc(O)c2C(=O)c2c(NCCNCCO)ccc(NCCNCCO)c21 | inactive

test system: not listed separately; experiment: qHTS assay to identify small molecule that activate the aryl hydrocarbon receptor (AhR) signaling pathway - cell viability counter screen (AID 743086); settings: HepG2-AhR-luc viability, CellTiter-Fluor, 24 h; series mostly up to 70.3 µM; further: nearly all actives have a fitted effect of over 45% in size
How it was run: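 HepG2-AhR-luc (HG2L7.5c1) cells, 4000/well, were preincubated 5 h at 37C, exposed to compound in qHTS format for 24 hr at 37C, then given CellTiter-Fluor for 30 min; viability was read as fluorescence in the reporter wells.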

Row | SMILES | Potency
30 | CCN(CC)CCNc1ccc(CO)c2sc3ccccc3c(=O)c12 | 6.68 µM (active)
31 | CCOC(=O)C1=C(C)NC(C)=C(C(=O)OCC)C1c1ccccc1/C=C/C(=O)OC(C)(C)C | inactive
32 | O=C1OC(=O)c2cccc3cccc1c23 | inactive
33 | c1cc2c3c(c1)ccc1cccc(c13)C2 | inactive
34 | Clc1ccc(C(Cn2ccnc2)OCc2c(Cl)cccc2Cl)c(Cl)c1 (centres undefined) | inactive
35 | CCNc1nc(NC(C)CC)nc(OC)n1 (centres undefined) | inactive
36 | ClC/C=C\CCl | inactive
37 | O=C(c1ccccc1)c1cc(Cl)ccc1O | inactive
38 | Brc1ccccc1-c1ccccc1 | inactive
39 | C=CC(=O)OCCC#N | inactive
40 | O=C(NO)c1ccccc1 | inactive
41 | CCCCCCCCCCCCCCNCCO | inactive
42 | O=C(Oc1ccccc1)c1cccc(C(=O)Oc2ccccc2)c1 | inactive
43 | C=CC(=O)OCC(O)COc1ccccc1 (centres undefined) | inactive
44 | CN(C)CCCN1c2ccccc2Sc2ccc(C(F)(F)F)cc21 | 23.7 µM (active)
45 | C=CC(=O)OCCOCC(CC)(COCCOC(=O)C=C)COCCOC(=O)C=C | 71.4 µM (active)
46 | CCCCOc1ccc(C(=O)CCN2CCCCC2)cc1 | inactive

biological target: Peroxisome proliferator-activated receptor gamma (Homo sapiens) (UniProt P37231); experiment: qHTS assay to identify small molecule agonists of the peroxisome proliferator-activated receptor gamma (PPARg) signaling pathway (AID 743094; active means well fitted activation curve with a large enough effect in the signal ratio in the repeat runs, not every such curve was filed as active; the % refers to the signal ratio); settings: HEK293H PPARg-UAS-bla, beta-lactamase FRET ratio, 17 h; series mostly up to 57 µM
How it was run: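 Reporter activation was scored by fluorescence of cleaved LiveBLAzer B/G substrate (1 h, room temperature) in PPARg-bla HEK293H cells previously treated 17 h at 37C with DMSO-dissolved compounds.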

Sequence of Peroxisome proliferator-activated receptor gamma (Homo sapiens) (P37231 whole entry, looked up): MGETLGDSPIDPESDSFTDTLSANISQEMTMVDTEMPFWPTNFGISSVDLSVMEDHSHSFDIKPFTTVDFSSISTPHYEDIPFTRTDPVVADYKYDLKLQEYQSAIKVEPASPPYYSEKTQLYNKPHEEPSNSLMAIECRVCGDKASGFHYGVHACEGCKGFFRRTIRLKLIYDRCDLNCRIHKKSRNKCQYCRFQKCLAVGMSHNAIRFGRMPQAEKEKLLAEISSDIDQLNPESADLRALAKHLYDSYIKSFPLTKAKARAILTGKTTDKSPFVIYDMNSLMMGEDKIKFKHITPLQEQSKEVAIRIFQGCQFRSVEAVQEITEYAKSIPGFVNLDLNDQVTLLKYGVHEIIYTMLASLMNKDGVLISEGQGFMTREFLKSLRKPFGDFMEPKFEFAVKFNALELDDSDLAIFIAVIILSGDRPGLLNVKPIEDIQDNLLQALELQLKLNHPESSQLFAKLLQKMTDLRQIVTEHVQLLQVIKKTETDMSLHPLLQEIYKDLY

Row | SMILES | Potency
47 | CC(C)c1cccc(C(C)C)c1N1C(=O)c2ccc(O)cc2C1=O | inactive
48 | CCOC(=O)C1=C(C)NC(C)=C(C(=O)OCC)C1c1ccccc1/C=C/C(=O)OC(C)(C)C | 9.52 µM (active)
49 | O=C1OC(=O)c2cccc3cccc1c23 | inactive
50 | Clc1ccc(C(Cn2ccnc2)OCc2c(Cl)cccc2Cl)c(Cl)c1 (centres undefined) | inactive
51 | COc1ccc2sc(C(=O)Nc3nnn[nH]3)c(OC(C)C)c2c1 | 5.47 µM (active)
52 | CCNc1nc(NC(C)CC)nc(OC)n1 (centres undefined) | inactive
53 | ClC/C=C\CCl | inactive
54 | O=C(c1ccccc1)c1cc(Cl)ccc1O | inactive
55 | CC1(C)C(=O)N(Br)C(=O)N1Br | inactive
56 | CCCCCCCC/C=C\CCCCCCCC(=O)N(C)CC(=O)O | 6.92 µM (active)
57 | COc1cc(C(C)C)c2c(c1)S(=O)(=O)N(COc1cc(=O)n3cccc(OCCN4CCCCC4)c3n1)C2=O | inactive
58 | O=C(O)Cc1ccc(OCCNC[C@H](O)c2ccccc2)cc1 | inactive
59 | CCCCOc1ccc(C(=O)CCN2CCCCC2)cc1 | inactive
60 | O=C(Nc1ccc(Cl)cc1)Nc1ccc(Cl)c(C(F)(F)F)c1 | inactive

biological target: Peroxisome proliferator-activated receptor gamma (Homo sapiens) (UniProt P37231); experiment: qHTS assay to identify small molecule antagonists of the peroxisome proliferator-activated receptor gamma (PPARg) signaling pathway (AID 743191; calls by dose curve; further: nearly all actives have a fitted effect of over 30% in size); settings: HEK293H PPARg-UAS-bla, beta-lactamase ratio, antagonist, 17 h; series mostly up to 62.6 µM
How it was run: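 GeneBLAzer PPARg UAS-bla HEK293H cells carrying a UAS-driven beta-lactamase reporter were plated at 3000 cells/well, preincubated 5 h at 37C, then given compound for 17 h at 37C; LiveBLAzer B/G FRET substrate was read after 1 h at room temperature.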

Row | SMILES | Potency
61 | O=C1OC(=O)c2cccc3cccc1c23 | inactive
62 | CN1CCN(C2Cc3ccccc3Sc3ccc(Cl)cc32)CC1 (centres undefined) | 29.8 µM (active)
63 | CCNc1nc(NC(C)CC)nc(OC)n1 (centres undefined) | inactive
64 | ClC/C=C\CCl | inactive
65 | O=C(c1ccccc1)c1cc(Cl)ccc1O | inactive
66 | CC1(C)C(=O)N(Br)C(=O)N1Br | inactive
67 | CN(C)c1ccc(N=Nc2ccccc2C(=O)O)cc1 | inactive
68 | O=C(O)Cc1ccc(OCCNC[C@H](O)c2ccccc2)cc1 | inactive
69 | CCCCOc1ccc(C(=O)CCN2CCCCC2)cc1 | inactive
